# From PubChem BioAssay (NCI)
# Compounds without any hit were thinned out: in the full panel of roughly 83,000, 20% have a hit.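 Cells were grown in 96-well plates and exposed to the test compound at a single concentration for 48 hours; results are reported as percent growth, with values below 10 considered active.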 A number with no mark means an inactive call. The source made the active and inactive calls.
# How the values were obtained:
# Experiment in all cases: NCI-60 one-dose screen, 48 h (100 = growth as untreated, 0 = no growth, -100 = all killed)
# Details in all cases: 10 µM unless noted
# MOLT-4 leukemia = system: MOLT-4 leukemia
# RPMI-8226 leukemia = system: RPMI-8226 leukemia
# OVCAR-8 ovarian = system: OVCAR-8 ovarian
# OVCAR-5 ovarian = system: OVCAR-5 ovarian
# OVCAR-4 ovarian = system: OVCAR-4 ovarian
# SK-OV-3 ovarian = system: SK-OV-3 ovarian
# IGROV1 ovarian = system: IGROV1 ovarian
# OVCAR-3 ovarian = system: OVCAR-3 ovarian
# HS 578T breast = system: HS 578T breast
# NCI/ADR-RES ovarian = system: NCI/ADR-RES ovarian
# T-47D breast = system: T-47D breast
# BT-549 breast = system: BT-549 breast
# MDA-MB-435 melanoma = system: MDA-MB-435 melanoma
# SW-620 colon = system: SW-620 colon
# MCF7 breast = system: MCF7 breast
# HCT-116 colon = system: HCT-116 colon
# HCC-2998 colon = system: HCC-2998 colon
# KM12 colon = system: KM12 colon
# SR leukemia = system: SR leukemia
SMILES,growth (MOLT-4 leukemia),growth (RPMI-8226 leukemia),growth (OVCAR-8 ovarian),growth (OVCAR-5 ovarian),growth (OVCAR-4 ovarian),growth (SK-OV-3 ovarian),growth (IGROV1 ovarian),growth (OVCAR-3 ovarian),growth (HS 578T breast),growth (NCI/ADR-RES ovarian),growth (T-47D breast),growth (BT-549 breast),growth (MDA-MB-435 melanoma),growth (SW-620 colon),growth (MCF7 breast),growth (HCT-116 colon),growth (HCC-2998 colon),growth (KM12 colon),growth (SR leukemia)
CCn1nccc1NC(=O)C(=O)c1cn(Cc2ccc(F)cc2)c2cccc(OC)c12,66.4%,59.9%,92.2%,96.8%,94.8%,100%,3.65% (active),94%,89%,90.2%,80.5%,86.1%,104%,93.3%,97.3%,51.1%,102%,97.2%,–
O=C(CCl)c1ccc([N+](=O)[O-])o1,-52.8% (active),-47.7% (active),8.79% (active),-72.8% (active),2.25% (active),102%,1.46% (active),-100% (active),40.9%,-49.5% (active),-53.5% (active),44.3%,-4.26% (active),-97% (active),18.6%,-100% (active),31.1%,-21.2% (active),–
CC[CH2][Sn]([Cl])([Cl])[CH2]CC,58.6%,19%,89.7%,94.9%,95.2%,107%,84.6%,105%,96.8%,106%,-3.16% (active),60.7%,79.8%,36.9%,50.4%,79.9%,87.7%,101%,–
CCCCCCCOC(C(=O)OCCN(CC)CC)(c1ccccc1)c1ccccc1,70.3%,72.4%,104%,91.3%,81.6%,104%,68.7%,94.1%,94.5%,97.8%,86%,88.3%,98.2%,77.3%,115%,58%,88.5%,78.4%,–
CC(C)[C@@H]1NC(=O)[C@]2(C)CSC(=N2)c2csc(n2)CNC(=O)C[C@@H](/C=C/CCS)OC1=O,7.47% (active),-15.4% (active),-11.9% (active),25%,27.7%,-12.6% (active),0.877% (active),-21.3% (active),7.81% (active),52%,-17.9% (active),41.7%,5.9% (active),1.33% (active),13.9%,-34.8% (active),-48% (active),1.21% (active),–
CC(C)(NC(=O)O[C@@H]1CN2CCC1CC2)c1csc(-c2ccc(F)cc2)n1,91.3%,103%,102%,96.2%,97.4%,99.6%,101%,109%,98.2%,96.8%,88.3%,101%,99.1%,99.2%,90.3%,95.5%,102%,101%,–
[Au+].[N-]=C=O.c1ccc(CN2[CH-]N(Cc3ccccc3)C(c3ccccc3)=C2c2ccccc2)cc1,76.1%,63.9%,98.9%,145%,79.7%,96.8%,81.1%,82.6%,84.4%,109%,52.4%,89.8%,101%,89.6%,46.1%,67.6%,79.9%,90.4%,–
COC(=O)[C@@H](C)C[C@H](Cc1ccccc1)NC(=O)c1csc([C@@H](C[C@H](C(C)C)N(C)C(=O)[C@@H](NC(=O)[C@H]2CCCCN2C)C(C(F)(F)F)C(F)(F)F)OC(C)=O)n1,5.94% (active),11.2%,16.8%,39.6%,43.7%,16.4%,20.2%,-42.5% (active),17.6%,23.8%,59.7%,-21.6% (active),-46.1% (active),23.1%,12.2%,-10.3% (active),19.9%,7.94% (active),–
COC1=CC(=O)O[C@@H](/C=C/c2ccc3c(c2)OCO3)C1,91%,49.9%,99.3%,95.7%,112%,110%,99.2%,153%,95.1%,95.7%,93.2%,95%,100%,104%,99.7%,105%,111%,103%,–
CC1=C2[C@@H](CC1)[C@]1(C)O[C@@](C(C)C)(C[C@H]1O)[C@H]2OC(=O)C1CC1c1ccccc1 (stereo not given in full),63.4%,58.2%,71.8%,97.5%,91.8%,90.6%,96.2%,100%,95.5%,77.4%,53.4%,81.4%,98.4%,101%,92.2%,90.7%,115%,92%,–
COc1cc(C=Nc2cccc(C(=O)O)c2)ccc1N(CCCl)CCCl,97.9%,100%,95.2%,110%,114%,110%,97%,105%,92.8%,103%,96.3%,103%,91.5%,90.4%,95.2%,104%,74.4%,57.3%,–
Fc1c[c-]c(-c2ccccn2)c(F)c1.[CH3-].[Pt+2].c1ccc([PH+](c2ccccc2)c2ccccn2)cc1,8.87% (active),-8.21% (active),10.3%,-48.1% (active),-2.32% (active),5.32% (active),-12% (active),-22.2% (active),-1.24% (active),32.1%,-7.66% (active),-1.42% (active),-50.5% (active),-11.6% (active),-16.3% (active),-43.8% (active),20.2%,10.4%,–
O=c1[nH]cc(N(CCCl)CCCl)c(=O)[nH]1,15.3%,–,–,70.1%,105%,93.3%,50.2%,98.5%,87.8%,66.3%,53%,81.5%,86.5%,71.8%,53.1%,78.8%,61.6%,86.5%,10.4%
CC1=C(CN)C2=C(C)C3(CC3)[C@@](C)(O)C(=O)C2=C1,96.7%,114%,84.2%,97.9%,93.2%,102%,94.8%,101%,86%,93.8%,88.6%,63.3%,97.9%,90.7%,85.1%,90.4%,92%,101%,–
CC1CCCC(C[N+](C)(C)C)C1=O (stereo not given),75.7%,105%,108%,104%,93.1%,110%,92.3%,121%,111%,107%,84.5%,125%,106%,109%,103%,109%,102%,109%,–
N#C[S-].[Au+].c1ccc(CN2[CH-]N(Cc3ccccc3)C(c3ccccc3)=C2c2ccccc2)cc1,3.58% (active),-16.4% (active),12.1%,36.8%,19.4%,-0.746% (active),30.3%,-6.54% (active),36.3%,59.8%,7.11% (active),23.4%,13.3%,17.9%,4.87% (active),8.06% (active),30.9%,14.2%,–
COc1cccc2c1c(C(=O)C(=O)Nc1ccn[nH]1)cn2Cc1ccc(F)cc1,97.5%,96.8%,101%,91.2%,110%,95.9%,84.7%,106%,100%,109%,104%,114%,121%,102%,92.3%,103%,39.6%,105%,–
